Sampled rows, rich in hits. Any-hit rate of the full collection: about 2.8%.
KCNH2 WT inh: KCNH2 (human, wildtype) channel inhibition; Q12809; U2OS, BacMam KCNH2, thallium flux FluxOr; stronger effect = lower value; activity change, % at 1.84 µM; 340,000 compounds, 0.37% hits;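 active = maximum activity change below -70%; inconclusive = maximum activity change between -70% and -50%; inactive = maximum activity change above -50%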; also: % is scaled to controls: 0 for no effect and ±100 for the full control effect
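U2OS cells transduced with wild-type KCNH2 virus are loaded with FluxOr dye for 45 min, and thallium flux is measured in kinetic reads before and after stimulation buffer. Rate constants are normalized to DMSO controls.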
GLS inh: inhibitors of human glutaminase (GLS) | O94925 | GLS enzymatic activity, qHTS titration | Potency, µM (doses to about 45.5 µM), for inactives: at the top dose activity change, negative = inhibition, usual class: inhibitors | 410,000 compounds, 0.21% hits | AID 624170; also: potency is read from the fitted curve at half-maximal effect; % is scaled to controls: 0 for no effect and ±100 for the full control effect
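Read-out is an Amplex red fluorescence increase coupled through glutamate oxidase and HRP, measured before and after 30 min room-temperature incubation. hKGA is in 45 mM KH2PO4 (pH 8.2) with 0.02% Tween-20; glutamine added as 1mM solution.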
GLP1R inv ag: acts as inverse agonist at human GLP-1 receptor; 410,000 compounds, 1.6% hits; P43220; HEK293 GLP-1R CRE-luciferase, luminescence, 24 h; GLP-1R form is constitutively active; Potency, µM (series often up to 38.3 µM), inactives show at the top dose activity change, negative = inhibition, hits mostly inhibitors; also: potency is read from the fitted curve at half-maximal effect; % is scaled to controls: 0 for no effect and ±100 for the full control effect; nearly all actives have a fitted effect of over 55% in size
Target sequence (P43220 whole entry, looked up): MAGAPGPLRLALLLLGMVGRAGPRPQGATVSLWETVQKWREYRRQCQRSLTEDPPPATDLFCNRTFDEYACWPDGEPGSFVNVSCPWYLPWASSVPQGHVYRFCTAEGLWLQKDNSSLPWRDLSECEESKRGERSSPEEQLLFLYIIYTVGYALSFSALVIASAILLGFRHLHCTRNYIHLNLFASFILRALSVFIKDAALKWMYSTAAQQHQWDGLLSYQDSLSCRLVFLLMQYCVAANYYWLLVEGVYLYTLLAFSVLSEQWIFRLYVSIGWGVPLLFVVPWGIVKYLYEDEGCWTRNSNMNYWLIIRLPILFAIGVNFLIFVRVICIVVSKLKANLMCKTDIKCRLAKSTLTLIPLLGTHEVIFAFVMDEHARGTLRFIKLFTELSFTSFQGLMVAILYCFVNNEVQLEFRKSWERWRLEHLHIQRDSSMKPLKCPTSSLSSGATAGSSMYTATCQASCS
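Luminescence readout: a drop in cAMP-driven luciferase signal flags inverse agonism at a constitutively active GLP-1R stably expressed in HEK293. Compound exposure lasted 24 hr at 37 deg C, 5% CO2.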
GLP-1R agonist: agonists of human GLP-1 receptor. HEK293 GLP-1R CRE-luciferase, luminescence, 4-6 h; cells express a hypersensitive GLP-1R form. Potency, µM (highest dose often 45.6 µM), inactives show at the top dose activation, actives largely listed as activators. 380,000 compounds, 0.007% hits; also: potency is read from the fitted curve at half-maximal effect; % of control where 0% means no effect
KCNH2 3.1 block: KCNH2 3.1 (human) potassium channel inhibition; U2OS KCNH2 3.1, thallium flux FluxOr; stronger effect = lower value; activity change, % (tested at about 1.8 µM); 340,000 compounds, 0.95% hits; AID 720553;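 active = maximum activity change below -70%; inconclusive = maximum activity change from -70% to -50%; inactive = maximum activity change above -50%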;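 also: thallium influx rate constant from kinetic fluorescence after stimulation buffer; % is scaled to controls: 0 for no effect and ±100 for the full control effect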
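We transduce U2OS cells with the mutant 3.1 virus, culture them overnight, load FluxOr with Red40 quencher for 45 min, then add stimulation buffer and read kinetically for 2 min to derive a normalized rate constant.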
GLP1R cytotox: cytotoxicity counter-screen for GLP-1 receptor inverse agonists. HEK293 cAMP-luciferase reporter cells, luminescence, 24 h. Potency, µM (series often up to 38.3 µM), inactives show at the highest dose activity change, negative = inhibition, usual class: inhibitors. 410,000 compounds, 0.13% hits. AID 624418;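 also: loss of luciferase light is scored as toxicity; potency is read from the fitted curve at half-maximal effect; % is scaled to controls: 0 for no effect and ±100 for the full control effect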
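1536-well qHTS counterscreen of the MLSMR; 200 cells/uL, 12 h pre-incubation, 23 nL cpd, 24 h at 37 deg C 5% CO2, luciferase detection reagent, 12 min RT, luminescence. Inhibition = undesired.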
* = called active by the depositor; u = inconclusive; x = no result shown. Unless noted, calls follow the shape of the dose curve; as a rule, active = well fitted curve in the direction sought with a large enough effect; inconclusive = small, poorly fitted or top-dose-only effect, or another doubt; inactive = no such curve, though single readings can be large; an effect the other way counts as inactive or inconclusive.

SMILES	KCNH2 WT inh	GLS inh	GLP1R inv ag	GLP-1R agonist	KCNH2 3.1 block	GLP1R cytotox
CCCCCSc1cc(O)c(C(CNC)C(C)C)cc1OC (centres undefined)	3	-15%	10µM*	9%	-2	-16%
COC(=O)C1=C(c2cc3ccccc3s2)C[C@@H]2CC[C@H]1N2C(=O)N1CCC(C)CC1	-7	1%	10µM*	25%	10	-20%
O=C(NCC1=C(c2ccc3ccccc3c2)C[C@@H]2CC[C@H]1N2Cc1ccco1)c1ccncc1	16	12%	u	-1%	-31	2%
COc1ccc(C(=O)Oc2c(Sc3ccccc3)c(C)nn2-c2ccccc2)c(OC)c1	x	16%	13µM*	x	x	u
ClC[C@H]1CO1 (tested in a mixture with another compound)	x	-5%	x	0%	x	x
COc1cccc(NP(=O)(Oc2ccccc2)Oc2ccccc2)c1	-10	18%	5µM*	-4%	-47	11%
CCn1ccnc1CN1CCCC(C(=O)c2cc(Cl)ccc2OC)C1 (centres undefined)	20	4%	10µM*	6%	10	u
N=C(N)SCc1ccc(Cl)cc1Cl	4	13%	7.1µM*	-8%	7	u
CCOC(=O)C1(CCc2ccccc2)CCN(Cc2ccc3c(c2)OCCO3)CC1	-43	2%	u	14%	-113*	u
CCOP(=O)(Nc1ccc2c(c1)C(=NNC(N)=S)c1ccccc1-2)OCC	-16	-1%	u	-2%	10	13µM*
Nc1nc(F)nc2c1ncn2[C@@H]1O[C@H](CO)[C@@H](O)[C@@H]1O	-6	2%	-1%	-3%	-5	-5%
COc1ccccc1OCC(=O)N1CCCC(N2CCN(c3ccc(F)cc3)CC2)C1 (centres undefined)	19	21%	-16%	-9%	2	1%
NC(=S)NN=C(c1ccc(Br)cc1)C1CC1	-2	64%	4µM*	-9%	x	2.5µM*
CSc1ccccc1C(=O)C1CCCN(Cc2cccc(C)n2)C1 (centres undefined)	-1	0%	11µM*	4%	19	u
CCCCOc1ccc(CNC(=O)c2cc3n(n2)CCCN(Cc2ccc(C)cc2)C3=O)cc1	x	3%	u	x	x	0%
COC(=O)C1=C(c2cc3ccccc3o2)C[C@@H]2CC[C@H]1N2C(=O)NCc1ccc(F)cc1	-6	2%	11µM*	3%	-22	-2%
CN1CCN(C(=O)COc2ccc(-c3nc4ccccc4s3)cc2)CC1	17	-3%	6.3µM*	-5%	0	-2%
COc1ccc(NC(=O)Nc2cccc(C(F)(F)F)c2)cn1	4	0%	u	0%	23	u
S=C(NCCC(c1ccccc1)c1ccccc1)Nc1ccc(Cl)cc1	6	0%	0%	1%	4	u
COc1cc2c(cc1OC)CN(C(=O)CCOc1ccccc1C)CC2	-3	-2%	-28%	13%	-17	u
CC(C)c1ccc(/C=N/NC(=O)c2nnn(-c3nonc3N)c2CSC2=NCCS2)cc1	-2	1%	u	-3%	-46	u
O=C(Cc1ccccc1)N1CCN(Cc2ccc(Cl)cc2)CC1	9	-16%	u	9%	-9	-3%
Cc1ccc(-c2csc(-c3c[nH]c4ccccc34)n2)c(C)c1	1	-10%	10µM*	-20%	-1	u
O=c1[nH]c(=S)n(Cc2ccc(F)cc2)c(O)c1C=NCCCn1ccnc1	-37	26%	-27%	8%	-84*	-18%
CCOc1ccc(CN2CCN(C(=O)Cc3ccccc3)CC2)cc1	-7	-8%	-21%	1%	0	7%
SMILES	KCNH2 WT inh	GLS inh	GLP1R inv ag	GLP-1R agonist	KCNH2 3.1 block	GLP1R cytotox
Cc1cc(/C=C2\C(=O)NC(=O)N(c3ccc(F)cc3)C2=O)c(C)n1-c1cccc(C(=O)O)c1	-6	u	-1%	0%	-9	-9%
O=C1Nc2ccccc2/C1=C/c1nc2ccccc2c(=O)n1-c1ccc(O)cc1	8	-11%	10µM*	9%	-5	u
O=C(COc1ccc2ccccc2c1)N1CCN(C2CCN(Cc3ccccc3)CC2)CC1	-2	6%	u	-10%	-26	u
CCN(CC)C(=O)c1ccc2c(c1)C1C=CCC1C(C(=O)O)N2 (centres undefined)	-7	7.1µM*	-12%	-2%	3	-17%
COc1ccccc1N1C(=O)NC(=O)C2(Cc3cc(C)ccc3N(C)C2)C1=O (centres undefined)	-124*	0%	-4%	-11%	0	3%
CCN(CC(=O)Nc1ccccc1C(F)(F)F)C(=O)CCSc1ccc(F)cc1	-3	-1%	u	17%	4	-2%
CCOC(=O)c1sc(NC(=O)Nc2cccc(Cl)c2)cc1C	7	2%	3.5µM*	-13%	0	u
COc1ccc(S(=O)(=O)N(CC(=O)NCc2ccccc2OC)c2ccc(C)cc2)cc1	x	-7%	3.2µM*	x	x	-20%
O=C(NCC1=C(c2ccc3ccccc3c2)C[C@@H]2CC[C@H]1N2Cc1ccco1)c1ccc([N+](=O)[O-])cc1	-41	3%	u	-5%	-99*	-30%
COC(=O)C1=C(c2ccc(OCc3ccccc3)cc2)C[C@@H]2CC[C@H]1N2C(=O)NCc1ccc(OC)c(OC)c1	-24	2%	0%	20%	3	5%
CCOc1ccc(-c2c(C)n(-c3ccc(OCC)cc3)c3[n+]2CCCCC3)cc1	-8	0%	u	-2%	-112*	u
CN1C(=O)NC(=O)/C(=C\c2ccc([N+](=O)[O-])o2)C1=O	0	7.1µM*	5%	-3%	-10	u
COc1ccc(CNCCc2c(C)[nH]c3ccc(OC(F)(F)F)cc23)c(OC)c1	4	5%	2µM*	2%	-78*	u
CCCCNC(C)(C)[P+](=O)O	x	-8%	x	-7%	x	x
Nc1nc(F)nc2c1ncn2[C@@H]1O[C@H](CO)[C@@H](O)[C@H]1O	7	12%	2µM*	2%	-3	u
